Values joined by “and” are separate entries in the source; they are usually repeats but may differ in a detail not shown here. Identical values can stand only once. Records with an inconclusive call do not appear. Active and inactive are the calls of the source. Calls follow the shape of the dose curve; as a rule, active = well fitted inhibition curve with a large enough effect; inconclusive = small, poorly fitted or top-dose-only effect; inactive = flat fitted curve, though single readings scatter.
How the values were obtained:
CRL-7250 = normal cell line; assay: Cytotoxic Profiling of Annotated Libraries Using Quantitative High-Throughput Screening (AID 1296008); details: Five cell lines viability, CellTiter-Glo ATP luminescence, 48-72 h; max response: stronger effect = lower value
Outline: (§1)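 Cytotoxicity was measured as CellTiter-Glo ATP luminescence, read after 10 min at room temperature. Compound treatment of the cells lasted 48 or 72 hr at 37 degrees Celsius in a qHTS format.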

HaCat [1] = assay: as above; details: Five cell lines viability, CellTiter-Glo ATP luminescence, 48-72 h; max response: stronger effect = lower value
Outline: as §1

KB-3-1 = assay: as above; details: Five cell lines viability, CellTiter-Glo ATP luminescence, 48-72 h; max response: stronger effect = lower value
Outline: as §1

MCC-13 = assay: qHTS assay to identify novel small-molecules to repurpose for Merkel cell carcinoma treatment (AID 1296009); details: MCC and control cell lines, CellTiter-Glo viability, 72 h; series mostly up to 46 µM
Outline: (§2)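 Cell viability measured by CellTiter-Glo following 72 hr compound treatment at 37 degree celsius, with NPC and MIPE libraries tested in 8- and 11-point concentration series.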

MKL-1 = assay: as above; details: MCC and control cell lines, CellTiter-Glo viability, 72 h; series mostly up to 46 µM
Outline: as §2

NIH3T3 = assay: Cytotoxic Profiling of Annotated Libraries Using Quantitative High-Throughput Screening (AID 1296008); details: Five cell lines viability, CellTiter-Glo ATP luminescence, 48-72 h; max response: stronger effect = lower value
Outline: as §1

HACAT [2] = assay: qHTS assay to identify novel small-molecules to repurpose for Merkel cell carcinoma treatment (AID 1296009); details: MCC and control cell lines, CellTiter-Glo viability, 72 h; series mostly up to 44.8 µM
Outline: as §2

MCC-26 = assay: as above; details: MCC and control cell lines, CellTiter-Glo viability, 72 h; series mostly up to 46 µM
Outline: as §2
% is scaled to controls: 0 for no effect and ±100 for the full control effect; potency is read from the fitted curve at half-maximal effect.
Also: nearly all actives have a fitted effect of over 60% in size.

O=C(O)C1(Cc2cccc(Nc3nccs3)n2)CCC(Oc2cccc(Cl)c2F)CC1 (stereo not drawn)
active: Potency (HaCat [1]) 5.26 µM and 4.61 µM | Potency (KB-3-1) 2.35 µM | Potency (MCC-13) 10.5 µM
inactive: max response (CRL-7250) -5.96% and -3.26%

COc1cc(C(=O)NS(=O)(=O)c2ccccc2C)ccc1Cc1cn(C)c2ccc(NC(=O)OC3CCCC3)cc12
inactive: outcome (CRL-7250) | max response (KB-3-1) -2.66% | Potency (MKL-1)

CS(=O)(=O)N1CCN(Cc2cc3nc(-c4cccc5[nH]ncc45)nc(N4CCOCC4)c3s2)CC1
active: Potency (CRL-7250) 1.05 µM and 1.64 µM | Potency (HaCat [1]) 29.6 nM | Potency (NIH3T3) 296 nM and 1.3 µM
inactive: Potency (MCC-13)

CC1(C)OC2=C(C(=O)c3ccccc3C2=O)[C@H](NCc2ccccc2)[C@H]1O
active: Potency (CRL-7250) 16.6 µM | Potency (KB-3-1) 9.35 µM | Potency (NIH3T3) 11.8 µM | Potency (MCC-13) 10.5 µM | Potency (MKL-1) 3.32 µM

Cn1c(=O)n(-c2ccc(C(C)(C)C#N)cc2)c2c3cc(-c4cnc5ccccc5c4)ccc3ncc21
active: Potency (CRL-7250) 259 nM and 235 nM | Potency (KB-3-1) 731 nM and 16.6 nM | Potency (NIH3T3) 580 nM and 46.9 nM
inactive: outcome (HaCat [1]) | Potency (HACAT [2]) | Potency (MKL-1)

CC1(C)CCC(c2ccc(Cl)cc2)=C(CN2CCN(c3ccc(C(=O)NS(=O)(=O)c4ccc(N[C@H](CCN5CCOCC5)CSc5ccccc5)c(S(=O)(=O)C(F)(F)F)c4)cc3)CC2)C1
inactive: max response (CRL-7250) 3.93% | max response (KB-3-1) -2.09% | Potency (MCC-13)
active: Potency (MKL-1) 0.418 µM

COc1cc(Nc2ncc(F)c(Nc3ccc4c(n3)N(COP(=O)(O)O)C(=O)C(C)(C)O4)n2)cc(OC)c1OC
active: Potency (CRL-7250) 1.48 µM and 3.66 µM | Potency (HaCat [1]) 4.69 µM and 4.61 µM | Potency (KB-3-1) 4.11 µM | Potency (NIH3T3) 2.06 µM
inactive: Potency (MCC-13) | Potency (MKL-1)

Cc1ccc(C(=O)Nc2cccc(C(F)(F)F)c2)cc1-c1ccc2nc(NCCN3CCOCC3)ncc2c1
active: Potency (CRL-7250) 4.18 µM and 7.31 µM | Potency (HaCat [1]) 6510 nM | Potency (KB-3-1) 16.6 µM | Potency (NIH3T3) 10.5 µM and 18.4 µM | Potency (MCC-13) 11.8 µM | Potency (MCC-26) 18.7 µM

COc1cc2c(Oc3ccc4[nH]c(C)cc4c3F)ncnc2cc1OCCCN1CCCC1
active: Potency (CRL-7250) 8.2 µM | Potency (HaCat [1]) 8.33 µM and 7.31 µM | Potency (NIH3T3) 1.87 µM and 2.06 µM
inactive: Potency (MCC-13)

C[C@]12CC[C@H](O)CC1=CCC1C2CC[C@]2(C)C(n3cnc4ccccc43)=CCC12 (stereo partly drawn)
inactive: max response (CRL-7250) -7.08% | max response (HaCat [1]) 2.2% | max response (KB-3-1) 0.714% | max response (NIH3T3) 3.78% and -16% | Potency (MCC-13) | Potency (MCC-26) | Potency (MKL-1)

CC[C@H](CO)Nc1nc(NCc2ccccc2)c2ncn(C(C)C)c2n1
inactive: max response (NIH3T3) -26.8% | Potency (MCC-13) | Potency (MCC-26) | Potency (MKL-1)
active: Potency (CRL-7250) 26.4 µM

CC[C@@H]1C(=O)N(C)c2cnc(Nc3ccc(C(=O)NC4CCC(N5CCN(CC6CC6)CC5)CC4)cc3OC)nc2N1C(C)C (stereo partly drawn)
active: Potency (CRL-7250) 332 nM and 14.6 µM | Potency (HaCat [1]) 59 nM | Potency (KB-3-1) 11.8 nM and 4.6 nM | Potency (NIH3T3) 2.64 µM and 1.46 µM and 1.3 µM | Potency (MCC-13) 0.469 µM | Potency (MKL-1) 0.0743 µM

Nc1ccccc1NC(=O)c1ccc(CNc2nccc(-c3cccnc3)n2)cc1
active: Potency (CRL-7250) 4.18 µM and 5.17 µM | Potency (HaCat [1]) 3720 nM | Potency (KB-3-1) 1.87 µM and 2.06 µM | Potency (MCC-13) 5.26 µM | Potency (MKL-1) 2.35 µM

CCCCCN(CCC12CC3CC(CC(C3)C1)C2)C(=O)NCCCc1ccncc1
inactive: max response (CRL-7250) -19% | max response (HaCat [1]) -32% | max response (NIH3T3) -9.34% | Potency (MCC-13) | Potency (MCC-26) | Potency (MKL-1)

CC(C)c1cc(C(=O)N2Cc3ccc(CN4CCN(C)CC4)cc3C2)c(O)cc1O
active: Potency (CRL-7250) 0.935 µM | Potency (HaCat [1]) 264 nM and 206 nM | Potency (KB-3-1) 0.0731 µM | Potency (NIH3T3) 418 nM and 291 nM | Potency (MCC-13) 0.469 µM

COCCOc1ccc2c(c1)ncn2-c1ccc2cccc(N3CCC(N)CC3)c2n1
active: Potency (CRL-7250) 4.69 µM and 8.2 µM | Potency (HaCat [1]) 18.7 µM and 16.4 µM | Potency (KB-3-1) 16.6 µM and 11.6 µM | Potency (NIH3T3) 1.48 µM | Potency (MKL-1) 20.9 µM

CCC(=C(c1ccccc1)c1ccc(OCCN(C)C)cc1)c1ccccc1
inactive: max response (CRL-7250) 3.45% | max response (HaCat [1]) 2.08% | max response (KB-3-1) -16.9% | max response (NIH3T3) 1.38% | Potency (MCC-13) | Potency (MCC-26)

C=C1C(=CC=C2CCCC3(C)[C@@H]([C@H](C)C=CC=CC(O)(CC)CC)CC[C@@H]23)C[C@@H](O)C[C@@H]1O (stereo partly drawn)
inactive: max response (CRL-7250) 4.9% | outcome (HaCat [1]) | outcome (KB-3-1) | Potency (HACAT [2]) | Potency (MCC-13) | Potency (MCC-26) | Potency (MKL-1)

Nc1ccccc1NC(=O)c1ccc(CNC(=O)OCc2cccnc2)cc1
active: Potency (CRL-7250) 9.2 µM | Potency (HaCat [1]) 13.2 µM and 5.17 µM | Potency (KB-3-1) 9.35 µM and 7.31 µM | Potency (MKL-1) 2.35 µM

From PubChem BioAssay (NCATS)
